The source of these data is PubChem BioAssay AID1321 (The Scripps Research Institute Molecular Screening Center, 2008).

In all, about 220,000 compounds went through this assay and about 2,600 (1.2%) were called active. Only a selection was taken, and actives are over-represented in it overall. A number with no mark means an inactive call.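 How the source made its calls: active means activation above the mean of all tested compounds plus 3 SD, set per screening run (cut at about 8.8% in these data); inactive means the rest.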

This assay deals with Wee1-like protein kinase (Homo sapiens) (UniProt P30291). Nature of the assay: Wee1 degradation inhibitors, primary screen, cell-based, HeLa, Wee1K328M-luciferase, luminescence (AID 1321).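 Further: cells exposed to compound for 20 h before luminescence read; 0% = DMSO alone and 100% = MG132 at 30 µM.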 To be noted: HeLa Luc-Wee1K328M stability, at 5 µM, hits give high values.
As to `CCCCC(=O)N/N=C/c1c(O)n(-c2ccccc2)c(=O)[nH]c1=O`, the activation was -2.55%.

As to `O=C(N/N=C/c1c(O)n(Cc2ccccc2)c(=O)[nH]c1=O)c1ccccc1`, the activation is 16.4% (active).

In the case of `O=c1[nH]c(=O)n(Cc2ccccc2)c(O)c1/C=N/Nc1c(F)c(F)c(F)c(F)c1F`, the activation was -0.63%.

With `NC(=O)Nc1cccc(C(F)(F)F)c1`, the activation was 0.59%.

For the molecule `CN(C)CC1CCCCC1=O` (stereo not given), the activation was -1.81%.
